An excerpt weighted towards active compounds, which were near 6.8% of everything screened.
A340 absorber = compounds absorbing at 340 nm. compound absorbance at 340 nm, fold over control. fold change at 10 µM. 65,000 tested, under 10 active. AID 708;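 active = at 10 µM dose, initial 340 nm absorbance at least 2 fold that of control wells; inactive = change under 2 fold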;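 also: initial absorbance extrapolated from kinetic A340 decline of NADH oxidation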
Autofluor 339 = intrinsic fluorescence of library compounds, ex339/em460 – biochemical, MLSMR library, data from DPM-DC assay, artefact control, profiling panel. fluorescence fold increase at 10 µM. compound autofluorescence, ex339/em460 nm, NADH buffer; active compounds read high; 1 = no-compound wells, NADH background. 5.5% of 65,000 active;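 active = at 10 µM, mean starting fluorescence two-fold or more over control wells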;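 also: signal is the first read of a kinetic run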
Spn MK inh = inhibitors of Streptococcus pneumoniae mevalonate kinase | AID 555 | 0.48% of 65,000 active | purified MK, PK/LDH-coupled NADH absorbance 340 nm | inhibition, % at 10 µM;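 active = ranked among the strongest by inhibition in the single 10 µM screen, a fixed top-ranked set picked for dose follow-up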
NADH enzymes = inhibition of NAD/NADH coupling enzymes, library profiling. IC50, µM (top dose mostly 10 µM). 0.02% of 65,000 active. coupled PK/LDH NADH assays, four targets;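 active = single-dose screening hits from any of four coupled enzyme assays that gave an IC50 when retested across doses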;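 also: the DPM-DC format reads NADH fluorescence rather than 340 nm absorbance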
Spn DPM-DC inh = blocks S. pneumoniae diphosphomevalonate decarboxylase; purified DPM-DC, PK/LDH coupled NADH fluorescence; calls only at 10 µM; 0.49% of 65,000 active; AID 556;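 active = the 320 compounds with the highest percent inhibition in the single-dose primary screen, excluding strongly autofluorescent ones, cut at about 32% in these data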;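 also: kinetic rate of NADH fluorescence loss reporting ADP formed by the decarboxylase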
PMK inhibit = inhibitors of Streptococcus pneumoniae phosphomevalonate kinase | AID 539 | 0.49% of 65,000 active | purified PMK, PK/LDH-coupled NADH absorbance 340 nm | inhibition, % at 10 µM;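 active = top-ranked compounds by inhibition in the single 10 µM screen, taking a fixed number of the strongest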
Hits are given with their value; 0 = inactive; - = no result given; + = active, no number.

SMILES	A340 absorber	Autofluor 339	Spn MK inh	NADH enzymes	Spn DPM-DC inh	PMK inhibit
CCN(c1c(C)n(C)n(-c2ccccc2)c1=O)S(C)(=O)=O	0	0	0	0	0	0
COc1ccc2nc(C)c3c(c2c1)OC(C)C3 (configuration not stated)	0	0	0	0	0	0
COc1ccc(-c2cc3nc(C)c(CCC(=O)N4CCCCC4)c(C)n3n2)c(OC)c1	0	0	0	0	0	40
Cc1nc2ccc(S(=O)(=O)Nc3ccccc3C)cc2s1	0	0	0	0	0	0
CC(NC(=O)Nc1ccc(O)cc1)(C(F)(F)F)C(F)(F)F	0	0	0	0	0	0
COc1ccc2oc(=O)c(-c3nnc(NCc4ccco4)s3)cc2c1	0	0	0	0	0	0
Cc1cc(N2CCCCC2)n2ncc(-c3ccccc3)c2n1	0	2.54	0	0	0	0
O=C(NCc1ccccc1)N(Cc1cc2cc3c(cc2[nH]c1=O)OCCO3)CC1CCCO1 (configuration not stated)	0	3.66	0	0	-	0
COc1nc(Nc2ccc(-c3nc4ccccc4o3)cc2)nc(N2CCOCC2)n1	0	3.7	0	0	-	0
CSc1nc2c(c(=O)[nH]1)C(c1ccncc1)C(C(=O)OC(C)C)=C(C)N2 (configuration not stated)	0	0	0	0	0	0
CCOC(=O)CNC(=O)c1sc2nc(C)cc(C)c2c1N	0	3.9	0	0	-	0
CC1(c2ccc(Cl)cc2)NC(=O)N(CC(=O)NC(=O)NCc2ccco2)C1=O (configuration not stated)	0	0	0	0	0	0
Cc1cc(-c2ccccc2)nc(N2CCN(c3ccccn3)CC2)n1	0	0	0	0	0	0
COc1ccccc1Oc1coc2c(CN3CCN(C)CC3)c(O)ccc2c1=O	0	3.03	0	0	-	0
COc1cccc(C(c2sc3nc(C)nn3c2O)N2CCc3ccccc3C2)c1 (configuration not stated)	0	0	0	0	0	0
CC(=O)N(Cc1cc2cc(C)c(C)cc2n2nnnc12)CC1COCCO1 (configuration not stated)	0	0	0	0	0	0
CCOC(=O)N1CCC(NC(=O)c2ccc3c(c2)sc2nc(-c4cccc(OC)c4)cn23)CC1	0	0	0	0	0	0
C=CCn1c(SCc2nc3ccccc3nc2C)nnc1-c1ccoc1C	0	0	0	0	0	0
O=c1[nH]c(=O)n(Cc2ccccc2)c2nc(-c3ccco3)cc(C(F)(F)F)c12	0	4.9	0	0	-	0
CC1Cn2c(nnc2-c2cc3ccccc3cc2O)S1 (configuration not stated)	0	2.9	0	0	0	0
COc1ccc2cc3cc(C(=O)NCCCN4CCOCC4)oc3nc2c1	0	5.1	0	0	-	0
O=C(NC1=NCCS1)c1cccc(S(=O)(=O)N2CCCCC2)c1	0	0	0	0	0	0
O=C1CC(c2ccccc2)CC(O)=C1C=NCC1CCCO1 (configuration not stated)	0	0	0	0	0	38.0
O=C(c1cccc(F)c1)N1CCN(Cc2ccco2)CC1	0	0	44	0	0	0
O=C(CCS(=O)(=O)c1ccccc1)Nc1nc2c(s1)COc1ccccc1-2	0	0	0	0	0	0
SMILES	A340 absorber	Autofluor 339	Spn MK inh	NADH enzymes	Spn DPM-DC inh	PMK inhibit
O=C(O)c1cnn2c(C(F)(F)F)cc(-c3ccco3)nc12	0	0	0	0	0	0
CCOC(=O)Nc1nnc(-c2cccc(OC)c2)s1	0	3.8	0	0	-	0
N#Cc1c(NC(=O)c2ccc(Br)o2)n(-c2ccccc2)c2nc3ccccc3nc12	0	3.02	0	0	-	0
COc1ccccc1-c1nnc(NC(=O)OCC(C)C)s1	0	0	0	0	0	0
CC(=O)n1cc(Nc2ccccc2C(=O)O)c2ccccc21	0	2.2	0	0	-	0
CCOC(=O)CC(=O)CSc1nc2c(c(C)c1C#N)CCC2	0	2.7	0	0	0	0
Cc1ccccc1Cn1ccc(NC(=O)c2cc3nc(-c4ccco4)cc(C(F)(F)F)n3n2)n1	0	3.83	0	0	-	0
c1ccc(-c2nc3ccccc3o2)nc1	0	0	0	0	0	0
Cc1cc(NCC2CCCO2)n2c(nc3ccccc32)c1C#N (configuration not stated)	0	2.47	0	0	-	0
CN(C(=O)c1cccs1)c1ccccc1C(=O)O	0	2.2	0	0	-	0
Cn1c(SCc2cc(=O)n3cc(Br)ccc3n2)nnc1C1COc2ccccc2O1 (configuration not stated)	0	0	0	0	0	0
